In assay [1] the test system is Plasmodium falciparum Sir2 (PF13_0152, Sir2A). In words: Plasmodium falciparum Sir2A binding compounds – biochemical, small-molecule microarray, 635 nm fluorescence, primary screen (AID 1098).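 Note: score merges spot fluorescence intensity with its signal-to-noise ratio.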 The conditions noted are these: fluorescence 635 nm, higher = more signal.
The nature of assay [2]: probe aDKK1 binding to arrayed compounds – biochemical, biotinylated probe, 635/667 nm fluorescence, primary screen (AID 1099).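 Note: score merges 667nm spot fluorescence with signal to noise across triplicate slides.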 The conditions noted are these: small-molecule microarray, higher = more signal.
A short description of assay [3]: probe aCHRDL2 binding to arrayed compounds – biochemical, biotinylated probe, 635/667 nm fluorescence, primary screen (AID 1100). The conditions noted are these: small-molecule microarray, higher = more signal.
Assay [4] is described as follows: change in splice reporter luminescence, either direction, cell-based, HEK293, spliceosome inhibition project, primary screen (AID 1101).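 Note: HEK293 cells carrying a splicing-competent luciferase reporter gene; test concentration not given here.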 The conditions noted are these: HEK293 splicing luciferase reporter, 24 h, higher = more signal, called active from +8 up or from −8 down.
Assay [5] concerns the target Fibroblast growth factor 10 (Homo sapiens) (UniProt O15520). The assay is described as follows: compounds binding fibroblast growth factor 10 – biochemical, small-molecule microarray, 635 nm fluorescence, primary screen (AID 1102). To be noted: FGF10 binding, fluorescence 635 nm, higher = more signal.
Assay [6] relates to glycogen synthase kinase-3 (GSK3A per assay name; protocol says GSK3B). The assay is described as follows: compounds binding glycogen synthase kinase-3 – biochemical, small-molecule microarray, 635 nm fluorescence, GSK3A, primary screen (AID 1103). Note: the record names both GSK3A and GSK3B. To be noted: fluorescence 635 nm, higher = more signal.
The target in assay [7] is Epidermal growth factor receptor (Homo sapiens) (UniProt P00533). In words: compounds binding epidermal growth factor receptor – biochemical, small-molecule microarray, 635 nm fluorescence, primary screen (AID 1104).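 Note: score merges 667 nm emission intensity with spot signal to noise over triplicate slides.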 The conditions noted are these: EGFR binding, higher = more signal.
Sequence of Epidermal growth factor receptor (Homo sapiens) (P00533 whole entry, looked up): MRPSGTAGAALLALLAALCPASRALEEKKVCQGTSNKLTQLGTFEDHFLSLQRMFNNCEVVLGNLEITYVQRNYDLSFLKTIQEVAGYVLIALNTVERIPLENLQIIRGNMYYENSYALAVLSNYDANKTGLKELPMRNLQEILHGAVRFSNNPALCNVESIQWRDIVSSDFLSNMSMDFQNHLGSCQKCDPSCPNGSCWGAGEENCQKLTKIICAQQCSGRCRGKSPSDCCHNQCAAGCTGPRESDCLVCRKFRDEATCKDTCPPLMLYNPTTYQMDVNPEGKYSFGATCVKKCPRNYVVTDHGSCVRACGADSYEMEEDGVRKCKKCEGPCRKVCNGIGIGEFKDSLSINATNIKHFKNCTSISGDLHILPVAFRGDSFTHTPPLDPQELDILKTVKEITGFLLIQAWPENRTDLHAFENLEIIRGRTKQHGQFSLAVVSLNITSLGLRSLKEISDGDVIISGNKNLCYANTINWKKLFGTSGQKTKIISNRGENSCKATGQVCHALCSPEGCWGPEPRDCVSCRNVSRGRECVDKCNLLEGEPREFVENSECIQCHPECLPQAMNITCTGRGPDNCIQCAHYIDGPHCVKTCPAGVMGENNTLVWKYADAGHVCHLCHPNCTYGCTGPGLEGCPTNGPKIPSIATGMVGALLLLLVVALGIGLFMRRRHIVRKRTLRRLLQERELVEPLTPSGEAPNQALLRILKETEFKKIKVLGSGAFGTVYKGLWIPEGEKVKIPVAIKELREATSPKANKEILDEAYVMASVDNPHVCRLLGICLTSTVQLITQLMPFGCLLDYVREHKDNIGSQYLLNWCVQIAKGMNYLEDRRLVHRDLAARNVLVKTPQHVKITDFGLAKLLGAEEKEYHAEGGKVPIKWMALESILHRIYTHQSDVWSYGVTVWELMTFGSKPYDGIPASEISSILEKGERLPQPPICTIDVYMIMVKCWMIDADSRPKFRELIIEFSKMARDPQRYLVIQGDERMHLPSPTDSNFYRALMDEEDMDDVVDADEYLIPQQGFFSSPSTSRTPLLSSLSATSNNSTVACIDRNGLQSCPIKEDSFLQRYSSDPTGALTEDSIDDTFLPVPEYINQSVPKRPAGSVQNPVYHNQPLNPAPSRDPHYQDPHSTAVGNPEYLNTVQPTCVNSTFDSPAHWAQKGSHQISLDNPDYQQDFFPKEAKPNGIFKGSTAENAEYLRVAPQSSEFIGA
Assay [8] concerns the target Follistatin-related protein 3 (Homo sapiens) (UniProt O95633). In words: compounds binding follistatin-related protein 3 – biochemical, small-molecule microarray, 635 nm fluorescence, primary screen (AID 1105).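 Note: score merges emission near 667 nm and signal to noise per printed spot across three slides.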 To be noted: FSTL3 binding, higher = more signal.
Assay [9] addresses Dickkopf-related protein 1 (Homo sapiens) (UniProt O94907). In words: small molecules binding DKK1 protein – biochemical, small-molecule microarray, 635 nm fluorescence scan, primary screen (AID 1106).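 Note: score merges emission near 667 nm with signal to noise over three replicate slides.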 The conditions noted are these: higher = more signal.
The test system of assay [10] is Inhibin beta A chain (activin A). The assay is described as follows: small molecules binding activin A – biochemical, small-molecule microarray, 635 nm fluorescence scan, primary screen (AID 1107).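 Note: mouse activin A protein probed at 4.33 µg/mL on printed slides; score merges bound-protein fluorescence near 667 nm with spot signal-to-noise.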 The conditions noted are these: INHBA, higher = more signal.
The subject of assay [11] is Human papillomavirus type 1a protein E7 (residues 44-93). The assay is described as follows: small molecules binding HPV E7 44-93 – biochemical, small-molecule microarray, residues 44-93, 635 nm fluorescence, primary screen (AID 1108).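 Note: E7 fragment applied at 1 µg/mL in TBST for 1 h at 4 C; score combines spot fluorescence with its signal to noise ratio.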 The conditions noted are these: fluorescence 635 nm, higher = more signal.
A short description of assay [12]: hepatitis C replication reporter changes, two-sided – Huh7 cells, luciferase reporter, HCV replication inhibitor project, primary screen (AID 1109).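 Note: huh7 hepatoma cells harbouring a luciferase neomycin HCV replicon reporter; luciferase luminescence as measure of HCV replicon replication; test concentration not given here.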 To be noted: Huh7 HCV replicon luciferase reporter, 48 h; higher = more signal.
For assay [13], the target named is Left-right determination factor 2 (Homo sapiens) (UniProt O00292). In words: small molecules binding LEFTY2 protein – biochemical, small-molecule microarray, 635 nm fluorescence scan, primary screen (AID 1110). To be noted: higher = more signal.
Sequence of Left-right determination factor 2 (Homo sapiens) (O00292 whole entry, looked up): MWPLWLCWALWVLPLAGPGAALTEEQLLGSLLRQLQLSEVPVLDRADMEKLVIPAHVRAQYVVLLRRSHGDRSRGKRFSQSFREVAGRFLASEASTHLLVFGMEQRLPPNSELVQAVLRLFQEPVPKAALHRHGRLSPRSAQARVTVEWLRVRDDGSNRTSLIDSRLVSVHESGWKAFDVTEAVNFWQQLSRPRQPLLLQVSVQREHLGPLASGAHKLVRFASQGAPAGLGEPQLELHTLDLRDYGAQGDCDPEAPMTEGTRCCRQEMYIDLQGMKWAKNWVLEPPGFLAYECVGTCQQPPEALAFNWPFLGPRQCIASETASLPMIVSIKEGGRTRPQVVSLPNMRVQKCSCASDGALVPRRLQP
Assay [14] concerns the target Calmodulin-1 (Homo sapiens) (UniProt P0DP23). The assay is described as follows: small molecules binding calmodulin-1 with EGTA – biochemical, small-molecule microarray, Cy5-labelled CALM1, profiling panel (AID 1111).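 Note: labelled calmodulin applied in Tris saline Tween buffer holding calcium plus EGTA and DTT.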 To be noted: Cy5-CALM1 binding fluorescence, higher = more signal.
The target is the same in assay [15]. In words: small molecules binding Ca-loaded calmodulin-1 – biochemical, small-molecule microarray, Cy5-labelled CALM1, plus calcium, artefact control for SMM control-protein annotation, profiling panel (AID 1112).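 Note: score merges spot fluorescence with signal to noise from triplicate slides.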 The conditions noted are these: Cy5-CALM1 binding fluorescence, higher = more signal.
Assay [16] can be described thus: probe aWnt5a binding to arrayed compounds – biochemical, biotinylated probe, 635/667 nm fluorescence, primary screen (AID 1113).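 Note: score merges 667 nm fluorescence intensity with signal-to-noise per printed feature.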 To be noted: small-molecule microarray, higher = more signal.
Assay [17] can be described thus: probe aShh binding to arrayed compounds – biochemical, biotinylated probe, 635/667 nm fluorescence, primary screen (AID 1114).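 Note: probe is biotin-labelled aShh protein from a stem cell growth factor screen; measures binding of labelled protein to compounds printed on the slide; score merges feature fluorescence at 667 nm with signal-to-noise.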 To be noted: small-molecule microarray, higher = more signal.
Assay [18] in a line: probe aNog binding to arrayed compounds – biochemical, biotinylated probe, 635/667 nm fluorescence, primary screen (AID 1115).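 Note: probe is biotinylated aNog protein used at 0.15 µg/mL for 1 h at 4 C; z-score combines 667 nm fluorescence of each spot with its signal to noise.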 The conditions noted are these: small-molecule microarray, higher = more signal.
Assay [19] deals with Torsin-1A-interacting protein 1 (Homo sapiens) (UniProt Q5JTV8). In words: compound microarray binding of lysate hLAP1 – cell lysate, small-molecule microarray, COS7 lysate, 635/667 nm fluorescence, primary screen (AID 1116). The conditions noted are these: 635 nm fluorescence, higher = more signal.
Sequence of Torsin-1A-interacting protein 1 (Homo sapiens) (Q5JTV8 whole entry, looked up): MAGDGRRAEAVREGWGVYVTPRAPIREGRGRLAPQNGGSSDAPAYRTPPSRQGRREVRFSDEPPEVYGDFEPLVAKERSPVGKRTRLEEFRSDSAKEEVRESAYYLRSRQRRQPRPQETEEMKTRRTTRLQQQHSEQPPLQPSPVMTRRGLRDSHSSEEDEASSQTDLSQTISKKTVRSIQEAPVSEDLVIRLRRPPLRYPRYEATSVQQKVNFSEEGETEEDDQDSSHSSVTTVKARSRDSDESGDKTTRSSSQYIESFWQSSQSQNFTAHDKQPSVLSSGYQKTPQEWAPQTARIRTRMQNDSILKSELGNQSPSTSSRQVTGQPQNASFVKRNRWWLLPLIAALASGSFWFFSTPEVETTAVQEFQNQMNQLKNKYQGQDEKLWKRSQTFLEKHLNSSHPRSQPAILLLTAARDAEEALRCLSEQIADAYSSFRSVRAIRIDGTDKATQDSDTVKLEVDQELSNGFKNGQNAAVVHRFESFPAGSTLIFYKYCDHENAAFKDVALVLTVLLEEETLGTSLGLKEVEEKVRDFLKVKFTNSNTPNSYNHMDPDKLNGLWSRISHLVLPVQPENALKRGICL
The target of assay [20] is Alpha-bungarotoxin (Bungarus multicinctus) (UniProt P60615). In words: compounds binding labelled alpha-BTX control protein – biochemical, small-molecule microarray, Alexa647 label, 635/667 nm fluorescence, artefact control for SMM control protein annotation, profiling panel (AID 1117). The conditions noted are these: alpha-BTX-A647 binding fluorescence, higher = more signal.
Sequence of Alpha-bungarotoxin (Bungarus multicinctus) (P60615 whole entry, looked up): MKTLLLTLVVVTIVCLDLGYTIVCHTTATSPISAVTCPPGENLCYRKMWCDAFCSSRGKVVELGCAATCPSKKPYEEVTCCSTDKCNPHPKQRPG

The source made the active and inactive calls.

Composite z-score and z-score data for 6 compounds are collected here from PubChem BioAssay.

Sequence of Follistatin-related protein 3 (Homo sapiens) (O95633 whole entry, looked up): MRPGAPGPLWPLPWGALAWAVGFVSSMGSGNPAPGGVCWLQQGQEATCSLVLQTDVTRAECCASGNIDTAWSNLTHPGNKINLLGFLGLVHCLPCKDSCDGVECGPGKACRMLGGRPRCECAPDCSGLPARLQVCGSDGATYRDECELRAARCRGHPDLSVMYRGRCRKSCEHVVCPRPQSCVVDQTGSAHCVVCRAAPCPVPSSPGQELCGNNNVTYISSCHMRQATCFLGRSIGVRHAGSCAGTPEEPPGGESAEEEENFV
Sequence of Dickkopf-related protein 1 (Homo sapiens) (O94907 whole entry, looked up): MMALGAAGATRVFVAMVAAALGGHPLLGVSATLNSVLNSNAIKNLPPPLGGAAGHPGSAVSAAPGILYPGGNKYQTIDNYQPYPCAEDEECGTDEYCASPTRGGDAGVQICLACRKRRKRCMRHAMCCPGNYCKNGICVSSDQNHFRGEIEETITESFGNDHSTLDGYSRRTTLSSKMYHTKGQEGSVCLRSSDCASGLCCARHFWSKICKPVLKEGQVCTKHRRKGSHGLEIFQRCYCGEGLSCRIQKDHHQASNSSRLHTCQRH
Sequence of Fibroblast growth factor 10 (Homo sapiens) (O15520 whole entry, looked up): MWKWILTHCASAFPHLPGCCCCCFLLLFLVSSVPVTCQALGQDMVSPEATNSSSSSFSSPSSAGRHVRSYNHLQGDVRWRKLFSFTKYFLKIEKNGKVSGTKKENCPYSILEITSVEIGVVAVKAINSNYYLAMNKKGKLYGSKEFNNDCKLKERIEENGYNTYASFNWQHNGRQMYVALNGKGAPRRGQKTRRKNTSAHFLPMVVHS

For `OCCCC1=CC(c2ccc(CN3CCCC3)cc2)N(Cc2sc3ccccc3c2Cl)CC1` (stereo not given), the composite z-score in assay [1] stood at 1.39; in [2] it was 0.14; in [3] it was 0.504; in assay [5], 1.03; in assay [6], 1.3; in assay [7], 0.62. The composite z-score was found to be 0.854 in assay [8]; 0.771 in assay [9]; 1.41 in assay [10]; 1.32 in assay [11]; 0.758 in [13]; 0.325 in [14]. Also, the composite z-score in [15] was -0.585; in assay [16], -0.113; in [17] it was 0.0899; in [18] it was 0.507; in [19], -0.0337; in [20] it was 0.827. The z-score in assay [4] is -1.07 (inactive); in assay [12] it was -4.17.
As for `Cc1ccc(S[C@]2(C(=O)O)CC(=O)N(Cc3cc(C(F)(F)F)cc(C(F)(F)F)c3)[C@@H]2c2ccc(CO)cc2)cc1`, the composite z-score was 1.2 in assay [1]; 0.326 in [2]; 1.14 in assay [3]; -1.65 in assay [5]; -1.03 in assay [6]; -1.89 in assay [7]. In addition, the composite z-score was -1.92 in [8]; -2.26 in assay [9]; -0.131 in [10]; -0.0234 in assay [11]; -2.28 in assay [13]; -0.743 in [14]. In addition, the composite z-score in assay [15] is 0.168; in assay [16], -0.226; in assay [17] it was -0.0483; in assay [18], -0.0733; in [19] it was -0.155; in assay [20] it was -0.876. In addition, the z-score in [4] is -0.262 (inactive); in assay [12] it was -0.0295.
Turning to `CC=CC(O)C1C=CC2C(=O)N(c3ccccc3)C(=O)C2N1Nc1ccccc1F` (stereo not given), the composite z-score in [1] was 0.32; in [2] it was 1.24; in [3], 0.76; in [5], 0.169; in assay [6] it was -0.352; in assay [7], 0.114. Besides, the composite z-score is -0.0808 in assay [8]; 0.0324 in [9]; 1.21 in [10]; 0.286 in assay [11]; -0.0207 in assay [13]; 0.416 in [14]. In addition, the composite z-score in assay [15] came to 0.213; in assay [16], 0.339; in assay [17], 0.429; in assay [18] it was 1.07; in assay [19], 0.0757; in assay [20], 0.437. In addition, the z-score in assay [4] was 0.095 (inactive); in [12], -0.536.
On to `C=CCOC(=O)[C@H]1[C@@H]2C(=O)O[C@@H](c3ccccc3)[C@@H](c3ccccc3)N2[C@@H](c2ccc(OCCOC(=O)[C@@H]3C[C@@H]4C(=O)N[C@@H](CCCCNC(C)=O)C(=O)N4[C@@H]3c3ccc(O)cc3)cc2)[C@]12C(=O)Nc1ccc(I)cc12`, for which the composite z-score in assay [1] worked out at 0.95; in assay [2] it was 0.0153; in [3] it was 0.127; in assay [5] it was 1.33; in assay [6] it was 1.27; in assay [7] it was 1.08. In addition, the composite z-score amounted to 1.3 in assay [8]; 0.789 in assay [9]; 0.732 in assay [10]; 1.37 in assay [11]; 0.637 in assay [13]; 0.48 in [14]. Besides, the composite z-score is -0.215 in assay [15]; -0.0519 in assay [16]; 0.131 in assay [17]; 0.381 in assay [18]; 1.65 in assay [19]; 1.78 in assay [20]. The results for the z-score in [4] and in assay [12] were -0.151 (inactive) and -1.14, respectively.
In the case of `COCCOC(=O)N1C(=O)[C@@]2(c3cc(C#CC4=CCCCC4)ccc31)[C@H](C(=O)N1CCCCCCC1)[C@H]1C(=O)O[C@H](c3ccccc3)[C@H](c3ccccc3)N1[C@@H]2c1ccc(O)cc1`, the composite z-score was found to be 0.376 in [1]; 0.923 in assay [2]; 1 in assay [3]; 0.277 in assay [5]; 0.409 in assay [6]; 0.285 in assay [7]. Moreover, the composite z-score in [8] was found to be 0.735; in assay [9], 0.163; in assay [10], 1.41; in [11], 1.26; in assay [13], 0.134; in [14], 0.765. For the same compound, the composite z-score in assay [15] is 0.522; in assay [16], -0.001; in [17], 0.156; in [18], -0.0901; in [19], 0.775; in assay [20], 0.743. Besides, the z-score was -0.802 (inactive) in assay [4] and -1.35 in assay [12].
For `O=C1NC(=O)C2C1C=CC(C(O)CCc1ccccc1)N2Nc1ccc(Cl)cc1Cl` (stereo not given), the composite z-score in assay [1] was 0.187; in [2], 1.39; in [3], 1.29; in assay [5], 0.265; in [6] it was 0.107; in [7], -0.973. Moreover, the composite z-score is 0.195 in assay [8]; -0.743 in [9]; 1.28 in assay [10]; -0.72 in [11]; -0.448 in assay [13]; 1.54 in assay [14]. Further, the composite z-score in assay [15] is 0.819; in assay [16] it was 0.539; in assay [17], -0.0571; in assay [18] it was 1.04; in [19], 1.97; in assay [20], 2.65. Besides, the z-score is 1.5 (inactive) in assay [4] and -0.271 in [12].
